This note sets out measurements from the supplement of paper PMC12669032.

The subject of one assay is Parabacteroides distasonis. The assay is described as follows: growth AUC relative to DMSO control (median of replicates) (fraction); higher = more growth (less inhibition), active = hit call of the paper. The note with it: 20 µM; 24 h. A digest of the protocol:
(§1)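 OD600 was recorded every hour for 24 h in anaerobic monocultures of gut bacteria kept at 37 °C in mGAM, seeded at OD600 0.05 and given 20 µM compound in 1% DMSO. The area under each growth curve was scaled to the plate median of solvent-only wells, or to row and column medians for the industrial chemical plate. Before this step, the minimum OD was set to 0. Reported values are medians of three biological replicates run on separate days.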
Regarding `N#Cc1ccc(CC(=NNC(=O)Nc2ccc(OC(F)(F)F)cc2)c2cccc(C(F)(F)F)c2)cc1` (mixture of isomers), the “growth AUC” value was 0.999 (inactive).
For `COC(=O)C(C)Oc1ccc(Cl)cc1Cl` (stereo not drawn), the “growth AUC” value is 0.996 (inactive).
`CC(C)N(C(=O)C(=O)O)c1ccccc1`: the “growth AUC” value was 1.07 (inactive).
As to `c1ccc(CNc2ncnc3nc[nH]c23)cc1`, the “growth AUC” value was 1.05 (inactive).
Turning to `C=CCc1ccc(O)c(OC)c1`, the “growth AUC” value was 0.97 (inactive).
With `CCCCOC(=O)COc1ccc(Cl)cc1Cl`, the “growth AUC” value is 0.994 (inactive).
In the case of `CC(Oc1ccc(Cl)cc1Cl)C(=O)NC(C)(C#N)C(C)C` (stereo not drawn), the “growth AUC” value was 0.65 (active).
On to `Cc1cccc(C)c1N(CC(=O)O)C(=O)CS(=O)(=O)[O-].[Na+]`, for which the “growth AUC” value was 0.965 (inactive).
Consider `c1ccc2cc3ccccc3cc2c1`, for which the “growth AUC” value is 0.758 (inactive).
As for `Cn1cc(C(=O)Nc2ccc(F)cc2-c2ccc(Cl)c(Cl)c2)c(C(F)F)n1`, the “growth AUC” value is 0.741 (active).
For the compound `O=c1cccc2n1CCn1c-2cccc1=O`, the “growth AUC” value was 1.04 (inactive).
On to `CCCCCCC(C)OC(=O)COc1nc(F)c(Cl)c(N)c1Cl` (stereo not drawn), for which the “growth AUC” value is 0.919 (inactive).
As for `Cc1[nH]n(C)c(=O)c1C(=O)c1ccc(C(F)(F)F)cc1S(C)(=O)=O`, the “growth AUC” value was 1.04 (inactive).
Take `COC(=O)[C@@H](C)Oc1ccc(Oc2ncc(C(F)(F)F)cc2Cl)cc1`: the “growth AUC” value is 0.913 (inactive).
On the same count and under the same terms, then `CC(C)OC(=O)N[C@H](C(=O)N[C@H](C)c1nc2ccc(F)cc2s1)C(C)C`, with 0.847 (inactive).
Still for that read-out and setting: the result for `O.O=C(Nc1ccc([N+](=O)[O-])cc1Cl)c1cc(Cl)ccc1O` reads 0.0373 (active); that for `CC1=C(C(=O)Nc2ccccc2)CCCO1`, 0.974 (inactive); that for `CCOCCOC(=O)C(C)Oc1ccc(Oc2ncc(C(F)(F)F)cc2Cl)cc1` (stereo not drawn), 0.859 (inactive).
On to `NS(=O)(=O)[O-].[NH4+]`, for which the “growth AUC” value was 1.02 (inactive).
In the case of `CCOC(=O)CSc1nc(C(C)(C)C)nn1C(=O)N(C)C`, the “growth AUC” value was 0.896 (inactive).
Consider `CCc1cccc(C)c1NC(=O)CS(=O)(=O)[O-].[Na+]`, for which the “growth AUC” value was 1.02 (inactive).
Consider `ClC(COCC(Cl)C(Cl)(Cl)Cl)C(Cl)(Cl)Cl` (stereo not drawn), for which the “growth AUC” value is 0.98 (inactive).
Consider `CCC(C)c1cc([N+](=O)[O-])cc([N+](=O)[O-])c1OC(=O)OC(C)C` (stereo not drawn), for which the “growth AUC” value was 0.979 (inactive).
Regarding `CC(C)(CO)C(O)(CCc1ccc(Cl)cc1)Cn1cncn1` (stereo not drawn), the “growth AUC” value was 0.88 (inactive).
Consider `CC(C)(C)C(=O)C(Oc1ccc(Cl)cc1)n1ccnc1` (stereo not drawn), for which the “growth AUC” value is 0.938 (inactive).
Take `CC(C)(NC(=O)C(Br)C(C)(C)C)c1ccccc1` (stereo not drawn): the “growth AUC” value is 0.97 (inactive).
The same measure, in the same setting: then `COc1cc(OC)nc(NC(=O)NS(=O)(=O)c2c(Cl)nc3ccccn23)n1`, with 1.02 (inactive).
As to `CCc1ccc(O)cc1`, the “growth AUC” value was 1.02 (inactive).
As to `CCOc1nc(F)cc2nc(S(=O)(=O)Nc3c(Cl)cccc3C(=O)OC)nn12`, the “growth AUC” value is 1.05 (inactive).
`CCOCCc1ccc(OCCNc2ncnc(CC)c2Cl)c(C)c1C`: the “growth AUC” value was 0.903 (inactive).
As to `CCOC(=O)[C@@H](C)Oc1ccc(Oc2cnc3cc(Cl)ccc3n2)cc1`, the “growth AUC” value was 1.02 (inactive).
As for `Cc1cccc(C)c1N(C(=O)CCl)C1CCOC1=O` (stereo not drawn), the “growth AUC” value was 0.99 (inactive).
Regarding `Cc1[nH]oc(=O)c1N=Nc1ccccc1Cl`, the “growth AUC” value is 0.987 (inactive).
With `CCCOc1nc2ccc(I)cc2c(=O)n1CCC`, the “growth AUC” value is 0.647 (active).
`CCOCOc1ccc(C(=O)Nc2cccc(Cl)c2Cl)cc1`: the “growth AUC” value is 0.976 (inactive).
On the same count and under the same terms, the result for `COc1ccc(Oc2ccc(NC(=O)N(C)C)cc2)cc1` reads 0.989 (inactive); that for `COCCN(C(=O)CO)c1c(C)cccc1C(=O)O`, 0.904 (inactive).
`C/C=C/C=C/CCCCCCCO`: the “growth AUC” value was 0.967 (inactive).
For `CCOC(=O)C(C)Oc1ccc(Oc2nc3ccc(Cl)cc3o2)cc1` (racemic), the “growth AUC” value was 0.824 (inactive).

A further assay deals with Parabacteroides merdae. The description is as above. Conditions: 20 µM; 24 h;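 active = AUC reduced over 20% with Padj below 0.05 in at least 2 of 3 replicates; inactive = otherwise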. Summed up:
as §1
As to `N#Cc1ccc(CC(=NNC(=O)Nc2ccc(OC(F)(F)F)cc2)c2cccc(C(F)(F)F)c2)cc1` (mixture of isomers), the “growth AUC” value was 0.936 (inactive).
As to `COC(=O)C(C)Oc1ccc(Cl)cc1Cl` (stereo not drawn), the “growth AUC” value is 1.01 (inactive).
With `CC(C)N(C(=O)C(=O)O)c1ccccc1`, the “growth AUC” value is 1.03 (inactive).
With `c1ccc(CNc2ncnc3nc[nH]c23)cc1`, the “growth AUC” value was 1.02 (inactive).
As for `C=CCc1ccc(O)c(OC)c1`, the “growth AUC” value is 0.996 (inactive).
On the same count and under the same terms, then `CCCCOC(=O)COc1ccc(Cl)cc1Cl`, with 0.979 (inactive); and `CC(Oc1ccc(Cl)cc1Cl)C(=O)NC(C)(C#N)C(C)C` (stereo not drawn), with 0.981 (inactive).
Take `Cc1cccc(C)c1N(CC(=O)O)C(=O)CS(=O)(=O)[O-].[Na+]`: the “growth AUC” value is 0.997 (inactive).
As for `c1ccc2cc3ccccc3cc2c1`, the “growth AUC” value is 0.958 (inactive).
Consider `Cn1cc(C(=O)Nc2ccc(F)cc2-c2ccc(Cl)c(Cl)c2)c(C(F)F)n1`, for which the “growth AUC” value is 0.892 (inactive).
As to `O=c1cccc2n1CCn1c-2cccc1=O`, the “growth AUC” value was 1.01 (inactive).
On to `CCCCCCC(C)OC(=O)COc1nc(F)c(Cl)c(N)c1Cl` (stereo not drawn), for which the “growth AUC” value is 0.891 (inactive).
As for `Cc1[nH]n(C)c(=O)c1C(=O)c1ccc(C(F)(F)F)cc1S(C)(=O)=O`, the “growth AUC” value is 0.974 (inactive).
`COC(=O)[C@@H](C)Oc1ccc(Oc2ncc(C(F)(F)F)cc2Cl)cc1`: the “growth AUC” value is 1.01 (inactive).
As for `CC(C)OC(=O)N[C@H](C(=O)N[C@H](C)c1nc2ccc(F)cc2s1)C(C)C`, the “growth AUC” value was 1 (inactive).
For the compound `O.O=C(Nc1ccc([N+](=O)[O-])cc1Cl)c1cc(Cl)ccc1O`, the “growth AUC” value was 0.0254 (active).
In the case of `CC1=C(C(=O)Nc2ccccc2)CCCO1`, the “growth AUC” value is 1.01 (inactive).
As to `CCOCCOC(=O)C(C)Oc1ccc(Oc2ncc(C(F)(F)F)cc2Cl)cc1` (stereo not drawn), the “growth AUC” value was 0.991 (inactive).
As for `NS(=O)(=O)[O-].[NH4+]`, the “growth AUC” value was 1.06 (inactive).
Take `CCOC(=O)CSc1nc(C(C)(C)C)nn1C(=O)N(C)C`: the “growth AUC” value is 0.947 (inactive).
With `CCc1cccc(C)c1NC(=O)CS(=O)(=O)[O-].[Na+]`, the “growth AUC” value is 0.989 (inactive).
With `ClC(COCC(Cl)C(Cl)(Cl)Cl)C(Cl)(Cl)Cl` (stereo not drawn), the “growth AUC” value was 0.932 (inactive).
Take `CCC(C)c1cc([N+](=O)[O-])cc([N+](=O)[O-])c1OC(=O)OC(C)C` (stereo not drawn): the “growth AUC” value was 0.929 (inactive).
Consider `CC(C)(CO)C(O)(CCc1ccc(Cl)cc1)Cn1cncn1` (stereo not drawn), for which the “growth AUC” value was 0.985 (inactive).
Take `CC(C)(C)C(=O)C(Oc1ccc(Cl)cc1)n1ccnc1` (stereo not drawn): the “growth AUC” value is 0.96 (inactive).
Still for that read-out and setting: the result for `CC(C)(NC(=O)C(Br)C(C)(C)C)c1ccccc1` (stereo not drawn) reads 0.95 (inactive); that for `COc1cc(OC)nc(NC(=O)NS(=O)(=O)c2c(Cl)nc3ccccn23)n1`, 1.04 (inactive).
`CCc1ccc(O)cc1`: the “growth AUC” value was 0.968 (inactive).
For `CCOc1nc(F)cc2nc(S(=O)(=O)Nc3c(Cl)cccc3C(=O)OC)nn12`, the “growth AUC” value is 1.02 (inactive).
For the compound `CCOCCc1ccc(OCCNc2ncnc(CC)c2Cl)c(C)c1C`, the “growth AUC” value is 0.92 (inactive).
On to `CCOC(=O)[C@@H](C)Oc1ccc(Oc2cnc3cc(Cl)ccc3n2)cc1`, for which the “growth AUC” value is 0.99 (inactive).
`Cc1cccc(C)c1N(C(=O)CCl)C1CCOC1=O` (stereo not drawn): the “growth AUC” value was 0.981 (inactive).
For the compound `Cc1[nH]oc(=O)c1N=Nc1ccccc1Cl`, the “growth AUC” value was 0.949 (inactive).
The same measure, in the same setting: then `CCCOc1nc2ccc(I)cc2c(=O)n1CCC`, with 0.923 (inactive); and `CCOCOc1ccc(C(=O)Nc2cccc(Cl)c2Cl)cc1`, with 0.961 (inactive); and `COc1ccc(Oc2ccc(NC(=O)N(C)C)cc2)cc1`, with 0.943 (inactive).
For the compound `COCCN(C(=O)CO)c1c(C)cccc1C(=O)O`, the “growth AUC” value is 0.986 (inactive).
For `C/C=C/C=C/CCCCCCCO`, the “growth AUC” value is 0.982 (inactive).
For the compound `CCOC(=O)C(C)Oc1ccc(Oc2nc3ccc(Cl)cc3o2)cc1` (racemic), the “growth AUC” value is 0.969 (inactive).
